Reference: PubChem BioAssay (NCATS)
A number with no mark means an inactive call. Inconclusive results are not listed. A call without a number means that no potency is given here. Activity calls are given as the source filed them. Unless noted, calls follow the shape of the dose curve; as a rule, active = well fitted inhibition curve with a large enough effect; inconclusive = small, poorly fitted or top-dose-only effect; inactive = no such curve, though single readings can be large or run the other way.

Legend:
[1] = molecular target: Cytochrome P450 1A2 (Homo sapiens) (UniProt P05177); test: p450-cyp1a2 (AID 410; calls by dose curve; also: potency is read from the fitted curve at half-maximal effect)
Method in brief: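 Luminescent readout of luciferin formed from Luciferin-ME by human CYP1A2; data normalized against complete inhibition by 57 uM furafylline. Enzyme 20nM, substrate 100uM at Km, 100mM KPO4 buffer, 60 min reaction at room temperature.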

[2] = molecular target: Glucocorticoid receptor (Homo sapiens) (UniProt P04150); test: GR-EFC Redistribution (AID 451; calls by dose curve; also: potency is read from the fitted curve at half-maximal effect); conditions: CHO-K1 GR-EFC translocation, beta-gal luminescence, 2 h
Method in brief: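 Translocation of GR-ED fusion to nuclear EA restores b-gal, read by luminescence after 1 h room-temperature detection. Engineered CHO-K1 biosensor cells, 1,000/well, exposed 2 h at 37 C to titrations up to 46 uM final.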

[3] = molecular target: Mitogen-activated protein kinase 10 (Mus musculus) (UniProt Q61831); test: JNK3 AlphaScreen Assay (AID 530; active = well fitted curve in either direction with a large enough effect, not every such curve was filed as active;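 also: kinase came from lysate of stimulated human HepG2 cells; signal reports phosphorylation of biotinylated GST-cJun 1-79 at Ser73 with 10 µM ATP; series mostly up to about 57 µM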)
Method in brief: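 Compound titrations were preincubated 15 minutes at room temperature with substrate, antibody and pre-activated JNK3-containing HepG2 lysate. Reactions were started with 10 uM ATP and stopped with EDTA-containing bead buffer for AlphaScreen detection.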

[4] = molecular target: 3',5'-cyclic-AMP phosphodiesterase 4B (Homo sapiens) (UniProt Q07343); test: qHTS Assay for Inhibitors of PDE-IV (AID 607; active = well fitted activation curve with a large enough effect in the main read-out, with a control signal flat, not every such curve was filed as active)
Method in brief: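 Live HEK293 cells with a modified cyclic nucleotide-gated (CNG) channel report intracellular cAMP via membrane-potential dye fluorescence (ex 535/em 590 nm). Endogenous PDE-IV was targeted. Compounds were tested at up to 22.9 uM final; RO 20-1724 100 uM served as control.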

[5] = molecular target: Cytochrome P450 2C9 (Homo sapiens) (UniProt P11712); test: qHTS Assay for Inhibitors and Substrates of Cytochrome P450 2C9 (AID 883); also: nearly all actives have a fitted effect of over 60% in size
Method in brief: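 Luminescent read-out of deoxyluciferin hydroxylation, normalized to 57uM sulphaphenazole (AC100). Reaction: 10nM enzyme, 100uM Luciferin-H (equal to KM), 25mM KPO4, 10 min compound preincubation, then 60 min with NADPH regeneration, both at 37C.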

[6] = molecular target: Cytochrome P450 2D6 (Homo sapiens) (UniProt P10635); test: qHTS Assay for Inhibitors and Substrates of Cytochrome P450 2D6 (AID 891);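 also: luciferin methyl ether substrate demethylated by CYP2D6 with NADPH regeneration; nearly all actives have a fitted effect of over 60% in size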
Method in brief: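 Human CYP2D6 (5 nM) with 30 uM Luciferin-ME EGE (at Km) in 100 mM KPO4, compound preincubated 10 min, then NADPH regeneration system for 60 min at room temperature. Luciferin read by luminescence; normalized to 1.43 uM quinidine.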

[7] = molecular target: Cytochrome P450 2C19 (Homo sapiens) (UniProt P33261); test: qHTS Assay for Inhibitors and Substrates of Cytochrome P450 2C19 (AID 899); also: nearly all actives have a fitted effect of over 60% in size
Method in brief: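 Luminescence readout of luciferin formed from 10uM Luciferin-H EGE (KM level) by 5 nM CYP2C19 in 50mM KPO4. 60 min NADPH-driven reaction at 37C after 10 min compound preincubation; data scaled to 57uM ketoconazole inhibition.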

Cytochrome P450 2C9 (Homo sapiens), sequence (P11712 whole entry, looked up): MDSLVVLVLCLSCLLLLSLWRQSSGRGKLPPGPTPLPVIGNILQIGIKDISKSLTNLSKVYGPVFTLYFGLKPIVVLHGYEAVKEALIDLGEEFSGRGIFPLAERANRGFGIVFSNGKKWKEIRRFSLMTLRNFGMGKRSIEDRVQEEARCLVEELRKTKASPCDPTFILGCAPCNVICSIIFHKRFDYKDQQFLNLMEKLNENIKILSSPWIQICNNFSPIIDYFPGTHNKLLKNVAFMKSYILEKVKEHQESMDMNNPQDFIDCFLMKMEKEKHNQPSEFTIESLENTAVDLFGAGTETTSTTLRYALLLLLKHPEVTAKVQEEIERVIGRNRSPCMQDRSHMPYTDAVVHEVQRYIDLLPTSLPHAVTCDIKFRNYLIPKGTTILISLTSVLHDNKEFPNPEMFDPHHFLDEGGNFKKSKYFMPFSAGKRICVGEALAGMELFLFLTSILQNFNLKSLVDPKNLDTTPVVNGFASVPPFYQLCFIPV
Cytochrome P450 2D6 (Homo sapiens), sequence (P10635 whole entry, looked up): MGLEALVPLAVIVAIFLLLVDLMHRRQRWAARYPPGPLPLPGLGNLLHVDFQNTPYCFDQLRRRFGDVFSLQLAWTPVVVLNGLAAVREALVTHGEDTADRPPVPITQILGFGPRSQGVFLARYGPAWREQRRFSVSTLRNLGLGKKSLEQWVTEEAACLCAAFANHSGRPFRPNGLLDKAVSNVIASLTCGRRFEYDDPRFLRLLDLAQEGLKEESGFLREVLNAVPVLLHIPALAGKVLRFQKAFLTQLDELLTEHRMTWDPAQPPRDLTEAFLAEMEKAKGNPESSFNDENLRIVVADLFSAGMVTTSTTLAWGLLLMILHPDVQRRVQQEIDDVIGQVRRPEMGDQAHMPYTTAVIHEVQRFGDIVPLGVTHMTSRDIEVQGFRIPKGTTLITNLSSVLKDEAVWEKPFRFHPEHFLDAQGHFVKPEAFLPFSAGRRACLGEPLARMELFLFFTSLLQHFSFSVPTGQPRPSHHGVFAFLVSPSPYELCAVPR
Cytochrome P450 2C19 (Homo sapiens), sequence (P33261 whole entry, looked up): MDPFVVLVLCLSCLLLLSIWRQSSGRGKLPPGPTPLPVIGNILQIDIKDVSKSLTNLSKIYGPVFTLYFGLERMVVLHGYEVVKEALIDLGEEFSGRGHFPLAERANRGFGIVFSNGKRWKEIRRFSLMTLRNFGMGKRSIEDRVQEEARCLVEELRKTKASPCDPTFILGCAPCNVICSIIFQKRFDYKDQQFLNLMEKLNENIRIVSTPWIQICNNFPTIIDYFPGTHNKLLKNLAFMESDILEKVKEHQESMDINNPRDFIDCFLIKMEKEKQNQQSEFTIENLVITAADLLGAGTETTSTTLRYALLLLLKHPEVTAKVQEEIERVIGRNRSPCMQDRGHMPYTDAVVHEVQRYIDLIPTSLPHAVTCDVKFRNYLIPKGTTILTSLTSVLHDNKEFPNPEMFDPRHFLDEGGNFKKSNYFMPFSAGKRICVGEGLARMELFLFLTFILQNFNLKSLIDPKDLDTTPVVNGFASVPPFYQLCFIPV
Glucocorticoid receptor (Homo sapiens), sequence (P04150 whole entry, looked up, the tested form may be a part): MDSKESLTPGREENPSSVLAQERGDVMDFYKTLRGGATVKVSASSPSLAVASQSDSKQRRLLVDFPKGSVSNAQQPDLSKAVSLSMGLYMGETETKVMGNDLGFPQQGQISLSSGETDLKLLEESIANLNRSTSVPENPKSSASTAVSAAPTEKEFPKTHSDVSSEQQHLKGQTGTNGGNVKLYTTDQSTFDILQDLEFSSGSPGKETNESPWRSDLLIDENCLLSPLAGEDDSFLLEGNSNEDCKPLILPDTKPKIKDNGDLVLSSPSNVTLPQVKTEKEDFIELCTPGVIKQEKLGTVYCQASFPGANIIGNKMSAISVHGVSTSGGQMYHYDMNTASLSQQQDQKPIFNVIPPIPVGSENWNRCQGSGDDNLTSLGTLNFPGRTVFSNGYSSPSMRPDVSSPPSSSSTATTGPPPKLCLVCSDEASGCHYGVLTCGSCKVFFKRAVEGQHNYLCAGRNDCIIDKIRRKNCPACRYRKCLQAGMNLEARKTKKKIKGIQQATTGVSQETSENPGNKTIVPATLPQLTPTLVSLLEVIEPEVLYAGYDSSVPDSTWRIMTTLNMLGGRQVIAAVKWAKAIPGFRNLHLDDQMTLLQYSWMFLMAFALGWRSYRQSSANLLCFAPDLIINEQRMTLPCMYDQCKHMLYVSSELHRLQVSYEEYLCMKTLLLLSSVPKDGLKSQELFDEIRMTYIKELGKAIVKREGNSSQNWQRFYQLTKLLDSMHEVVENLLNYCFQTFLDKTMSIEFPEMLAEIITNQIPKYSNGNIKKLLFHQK
Cytochrome P450 1A2 (Homo sapiens), sequence (P05177 whole entry, looked up): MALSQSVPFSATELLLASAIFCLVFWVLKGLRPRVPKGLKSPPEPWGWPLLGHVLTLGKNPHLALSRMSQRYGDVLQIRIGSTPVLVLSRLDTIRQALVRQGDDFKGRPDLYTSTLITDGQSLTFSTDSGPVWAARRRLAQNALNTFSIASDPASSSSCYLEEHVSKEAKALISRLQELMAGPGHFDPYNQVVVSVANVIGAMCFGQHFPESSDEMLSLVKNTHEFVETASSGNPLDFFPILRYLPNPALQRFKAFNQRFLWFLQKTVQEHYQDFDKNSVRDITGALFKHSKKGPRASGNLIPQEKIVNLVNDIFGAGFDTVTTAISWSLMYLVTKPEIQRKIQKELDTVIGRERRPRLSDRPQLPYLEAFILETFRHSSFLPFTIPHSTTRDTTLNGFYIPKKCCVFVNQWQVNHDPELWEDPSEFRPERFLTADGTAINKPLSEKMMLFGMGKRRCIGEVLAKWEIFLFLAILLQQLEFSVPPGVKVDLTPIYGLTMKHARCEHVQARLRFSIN
3',5'-cyclic-AMP phosphodiesterase 4B (Homo sapiens), sequence (Q07343 whole entry, looked up): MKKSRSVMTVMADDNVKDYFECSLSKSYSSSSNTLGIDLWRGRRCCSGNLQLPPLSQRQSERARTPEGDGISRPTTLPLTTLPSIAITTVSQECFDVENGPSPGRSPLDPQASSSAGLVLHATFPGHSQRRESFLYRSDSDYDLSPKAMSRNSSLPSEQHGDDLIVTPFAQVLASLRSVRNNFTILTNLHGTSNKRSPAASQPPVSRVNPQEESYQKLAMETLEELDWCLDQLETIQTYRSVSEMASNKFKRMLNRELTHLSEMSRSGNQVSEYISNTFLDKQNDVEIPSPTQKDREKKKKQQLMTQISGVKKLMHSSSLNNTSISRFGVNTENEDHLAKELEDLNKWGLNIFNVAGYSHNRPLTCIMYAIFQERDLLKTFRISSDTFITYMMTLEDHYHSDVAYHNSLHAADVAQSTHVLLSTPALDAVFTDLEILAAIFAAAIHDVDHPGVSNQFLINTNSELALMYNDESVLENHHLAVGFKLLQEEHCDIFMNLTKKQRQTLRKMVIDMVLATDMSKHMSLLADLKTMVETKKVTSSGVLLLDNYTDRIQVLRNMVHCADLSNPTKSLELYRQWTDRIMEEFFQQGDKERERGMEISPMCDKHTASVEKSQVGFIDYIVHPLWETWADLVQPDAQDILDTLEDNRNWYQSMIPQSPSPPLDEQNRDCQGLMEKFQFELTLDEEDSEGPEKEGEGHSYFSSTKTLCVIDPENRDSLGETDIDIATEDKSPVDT

Compound	Potency [1]	Potency [2]	Potency [3]	Potency [4]	Potency [5]	Potency [6]	Potency [7]
NCCC[C@@H](CC(=O)N[C@@H]1CCNC[C@H]1C(=O)N[C@H](CC(=O)N[C@@H](CCC(=O)O)CC(=O)O)Cc1ccccc1)NC(=O)C[C@H](Cc1ccccc1)NC(=O)[C@@H]1CNCC[C@H]1N	31.6 µM (active)	> 46 µM	inactive	inactive	inactive	inactive	inactive
CC(C)C[C@@H](CC(=O)N[C@H](CC(=O)N[C@@H]1CCNC[C@H]1C(=O)N[C@H](CC(=O)N[C@@H](CCC(=O)O)CC(=O)O)CC(C)C)C(C)C)NC(=O)[C@@H]1CNCC[C@H]1N	inactive	> 46 µM	inactive	inactive	–	inactive	inactive
CC(C)[C@@H](CC(=O)N[C@@H]1CCNC[C@H]1C(=O)N[C@H](CC(=O)N[C@@H](CCC(=O)O)CC(=O)O)Cc1ccccc1)NC(=O)C[C@H](Cc1c[nH]c2ccccc12)NC(=O)[C@@H]1CCCC[C@H]1N	39.8 µM (active)	> 46 µM	inactive	–	inactive	inactive	inactive
CC(C)C[C@@H](CC(=O)N[C@@H](CCC(=O)O)CC(=O)O)NC(=O)[C@@H]1CCCC[C@H]1NC(=O)C[C@H](CCCN)NC(=O)C[C@H](Cc1ccccc1)NC(=O)[C@@H]1CCCC[C@H]1N	inactive	> 46 µM	inactive	–	inactive	inactive	–
CC(C)[C@@H](CC(=O)N[C@@H]1CCNC[C@H]1C(=O)N[C@H](CC(=O)N[C@@H](CCC(=O)O)CC(=O)O)Cc1ccccc1)NC(=O)C[C@H](CO)NC(=O)[C@@H]1CCCC[C@H]1N	inactive	> 46 µM	inactive	inactive	inactive	inactive	inactive
CC(C)[C@@H](CC(=O)N[C@@H]1CCCC[C@H]1C(=O)N[C@H](CC(=O)N[C@@H](CCC(=O)O)CC(=O)O)Cc1ccccc1)NC(=O)C[C@H](Cc1c[nH]c2ccccc12)NC(=O)[C@@H]1CCCC[C@H]1N	inactive	> 46 µM	inactive	inactive	inactive	inactive	inactive
O[C@@H]1CC[C@H]2Cc3ccccc3N=C21	15.8 µM (active)	> 46 µM	inactive	inactive	inactive	–	inactive
